Assay outcomes deposited in PubChem BioAssay by National Center for Advancing Translational Sciences (NCATS).
ERK EGF inh: blocks ERK signaling stimulated by EGF; actives 0.41% (n = 130,000); Potency, µM (doses to about 11.5 µM), without a hit: at the top dose activity change, negative = inhibition, most hits filed as inhibitors; AID 1454; HEK293-V1b, EGF-stimulated phospho-ERK AlphaScreen; active means well fitted inhibition curve with a large enough effect;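 further: plate controls were stimulated vehicle wells for no effect and unstimulated vehicle basal for full effect; nearly all actives have a fitted effect of over 55% in size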
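Stably V1b-transfected HEK293 cells; 30 min compound, then EGF 25 nM final for 5 min at 37C; 10 min lysis; phospho-ERK by AlphaScreen after 5 hr beads at room temperature.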
Numbers without * were called inactive; ! = a repeat was not active; [ ] = another dose, or the depositor's remark. The entries come from a sample that favours hits as a whole. Potency means the concentration at half of the fitted maximal effect.

How did Oc1ccc(Cl)cc1C1=NNC(c2ccc(Cl)cc2)C1 (centres undefined) do in these assays?
ERK EGF inh: -6.9%

How did C=CCn1nnnc1-c1cc(Cl)cc(Cl)c1 do in these assays?
ERK EGF inh: -0.1%

Results for CCCCN(C)Cc1c(C)[nH]c2ccccc2c1=O ?
ERK EGF inh: -0.4%

Results for Cc1nnc(C)c2c(C)n(-c3ccc4ncccc4c3)c(C)c12 ?
ERK EGF inh: -3.8%

How did O=C(COC(=O)Cc1cccc(C(F)(F)F)c1)NC1CC1 do in these assays?
ERK EGF inh: -1.4%

Results for Cc1ccc(NC(=S)NNC(=S)NC2CCCCC2)cc1 ?
ERK EGF inh: 1.1%

What do the screens show for `COc1cccc(CNC(=O)c2cccc(Br)c2)c1`?
ERK EGF inh: 12.6%

How did NNc1nc(-c2ccccc2)c2ccccc2n1 do in these assays?
ERK EGF inh: -9.5%

Results for COc1ccccc1NS(=O)(=O)c1ccc(N/N=C/c2c(C)nn(-c3ccccc3)c2N2CCCC2)c([N+](=O)[O-])c1 ?
ERK EGF inh: 12.6µM*

What do the screens show for `CC1CC(C)CN(C(=O)C(Cc2ccccc2)n2cccc2)C1` (centres undefined)?
ERK EGF inh: 2.3%[57.5 µM]

Results for c1ccc(Nc2ncnc3ccc(-c4ccc5c(c4)OCO5)cc23)cc1 ?
ERK EGF inh: 2.82µM*

What do the screens show for `CCN1C(c2ccccc2)=C(c2ccccc2)S/C1=C/C=C1\SC(=S)N(C)C1=O`?
ERK EGF inh: 3.16µM*

Results for Fc1ccc(CNn2cnnc2SCc2ccc(F)cc2)cc1 ?
ERK EGF inh: -4.4%

What do the screens show for `CCN1C(=O)/C(=C/C=C2/Sc3ccc4ccccc4c3N2CCO)SC1=S`?
ERK EGF inh: 2.4%

Results for COc1ccccc1CCc1nnc(CCC(=O)NC(C)Cc2ccsc2)o1 (centres undefined) ?
ERK EGF inh: -19.8%

How did CN(C)S(=O)(=O)c1ccc(NC(=O)COC(=O)CC2CC3CCC2C3)cc1 (centres undefined) do in these assays?
ERK EGF inh: -0.7%

What do the screens show for `CCCCCC(=O)c1ccc(O)cc1O`?
ERK EGF inh: 2.2%

What do the screens show for `COC(=O)N/N=C/c1ccc([N+](=O)[O-])o1`?
ERK EGF inh: -11.5%

What do the screens show for `CN(CCC#N)C(=S)Nc1ccc(F)cc1`?
ERK EGF inh: -4.5%[57.5 µM]

What do the screens show for `COc1ccc(C(=O)NC(=S)N2CCNC(=O)C2)cc1Br`?
ERK EGF inh: -5.0%

What do the screens show for `CCC(C)(C)NC(=O)CN(Cc1ccc2c(c1)OCO2)C(=O)CCC(=O)Nc1nccs1`?
ERK EGF inh: -6.3%

How did Cc1c(C)n(CC(O)CNCCO)c2ccccc12 (centres undefined) do in these assays?
ERK EGF inh: 4.2%

Results for Clc1cccc2c1Sc1ccccc1CC2N1CCNCC1 (centres undefined) ?
ERK EGF inh: 28.2µM*

Results for CCN(CC)CCCNC(=S)N(Cc1ccco1)Cc1cc2cc3c(cc2[nH]c1=O)OCCO3 ?
ERK EGF inh: 5.4%

How did Cc1cc(=O)n2[nH]c(N)c(N=Nc3ccccc3)c2n1 do in these assays?
ERK EGF inh: 6.4%

How did COc1cccc(CNc2nc(-c3cccnc3)nc3ccccc23)c1 do in these assays?
ERK EGF inh: 3.6%

Results for COc1cccc(N2CC(C(=O)Nc3nnc(SCC(=O)Nc4cc(C)on4)s3)CC2=O)c1 (centres undefined) ?
ERK EGF inh: -0.8%

What do the screens show for `COc1ccc2nc3ccccc3nc2c1N`?
ERK EGF inh: 28.2µM*

How did COC(=O)[C@@]1(Cc2ccc(F)cc2)[C@H]2c3cc(C(=O)N4CCCC4)n(CCSCCO)c3C[C@H]2CN1C(=O)c1ccccc1 do in these assays?
ERK EGF inh: 2.1%

How did CCOC(=O)N1CCC(=NNc2nc3ccccc3s2)CC1 do in these assays?
ERK EGF inh: 4.5%[57.5 µM]

What do the screens show for `O=C(CSc1n[nH]c(=O)[nH]c1=O)c1ccc([N+](=O)[O-])cc1`?
ERK EGF inh: -3.2%[57.5 µM]

Results for COc1ccc(CCNCC(O)COc2cccc(Br)c2)cc1 (centres undefined) ?
ERK EGF inh: -1.9%[57.5 µM]

How did Cc1ccc(S(=O)(=O)N2CCOCC2)cc1NC(=O)CSc1nnc2cc(C)c3ccccc3n12 do in these assays?
ERK EGF inh: -3.7%

Results for COc1ccc(-n2nc([N+](=O)[O-])c(=NCc3cccnc3)n2O)cc1 ?
ERK EGF inh: -5.3%

What do the screens show for `COc1ccc(N=c2oc3cc(O)ccc3cc2C(=O)Nc2ccccn2)cc1OC`?
ERK EGF inh: 28.2µM*

What do the screens show for `COc1cc(/C=C2/C(=O)c3cccc([N+](=O)[O-])c3C2=O)c(Br)cc1O`?
ERK EGF inh: 28.2µM*

Results for Cc1cccc2cc(CN(C(=O)c3cccc([N+](=O)[O-])c3)C(C)C)c(=O)[nH]c12 ?
ERK EGF inh: -2.9%[57.5 µM]

What do the screens show for `OC(CNCc1ccc(-c2ccccc2)cc1)c1ccccc1` (centres undefined)?
ERK EGF inh: -13.7%

How did COc1ccc(C(=O)/C=C/Nc2c(C)n(C)n(-c3ccccc3)c2=O)c(OC)c1 do in these assays?
ERK EGF inh: 8.1%

Results for Cc1ccc(N=CC2=C(O)CC(c3cccc(Cl)c3)CC2=O)cc1 (centres undefined) ?
ERK EGF inh: -6.2%

Results for COC(=O)[C@@]1(Cc2ccc(F)cc2)[C@H]2c3cc(C(=O)N(C)C)n(Cc4ccc(Cl)c(C(F)(F)F)c4)c3C[C@H]2CN1C(=O)c1ccccc1 ?
ERK EGF inh: 13.2%

What do the screens show for `COc1cc(/C=N/NC(=O)c2ccc(-c3ccccc3)cc2)cc(OC)c1OC`?
ERK EGF inh: -9.3%

Results for S=C1NC(c2cccs2)=CC(c2ccc(Br)cc2)N1 (centres undefined) ?
ERK EGF inh: 2.7%

Results for O=S(=O)(c1ccccc1)N1CCC2(CCN(c3ccc(-c4ccccc4)cc3)CC2)CC1 ?
ERK EGF inh: 5.4%

How did O=C(Nc1ccc(N2CCN(c3ncccc3C(F)(F)F)CC2)nc1)c1cccs1 do in these assays?
ERK EGF inh: 14.1µM*

Results for OC(CNCCc1ccc(C(F)(F)F)cc1)COc1ccc2ccccc2c1 (centres undefined) ?
ERK EGF inh: 35.5µM*

What do the screens show for `C/C(N)=C(/C#N)C(=O)COC(=O)c1cccc(O)c1`?
ERK EGF inh: 28.2µM*

What do the screens show for `Cc1ccc(N=c2c([N+](=O)[O-])nn(-c3ccc4c(c3)OCCO4)n2O)c(Cl)c1`?
ERK EGF inh: 5.1%

How did CC(=O)Nc1ccc(NC(=O)c2ccc(Cn3cc(Cl)cn3)cc2)cc1 do in these assays?
ERK EGF inh: 3.4%

What do the screens show for `COc1ccc(C(=O)NCC(=O)N/N=C/c2c(C)[nH]c3ccccc23)cc1OC`?
ERK EGF inh: -9.5%[57.5 µM]

Results for c1ccc(Cn2nnc(-c3ccccc3)n2)cc1 ?
ERK EGF inh: -8.5%

Results for COCCCNC(=O)c1ccc2c3c(onc13)-c1ccccc1C2=O ?
ERK EGF inh: 31.6µM*

Results for CC(=O)c1ccc(-c2nnc(CCC(=O)N(C)Cc3c(C)nc4ccccn34)o2)s1 ?
ERK EGF inh: 3.9%[57.5 µM]

How did CC(C)CC1=NN2C(=N)/C(=C\c3coc4ccccc4c3=O)C(=O)N=C2S1 do in these assays?
ERK EGF inh: 6.5%

How did CN1C=CC=C/C1=C1/SC(=S)N(Cc2ccccc2)C1=O do in these assays?
ERK EGF inh: 23.1%

Results for O=C(CCC1CCCCC1)NCCN1C2=NC[C@H](Cc3ccccc3)N2C[C@H]1Cc1ccc(O)cc1 ?
ERK EGF inh: -9.7%[57.5 µM]

What do the screens show for `Cc1cc(C)n(C(=O)c2ccc([N+](=O)[O-])c(Cl)c2)n1`?
ERK EGF inh: 0.1%

Results for CCCCOc1ccc(Cc2c(COCC)[nH]c(=S)[nH]c2=O)cc1 ?
ERK EGF inh: 10.8%

What do the screens show for `CCSC1=NSC2=NC(=O)/C(=C\c3coc4ccccc4c3=O)C(=N)N12`?
ERK EGF inh: 31.6µM*

What do the screens show for `O=C(c1cc(COc2ccc3ncccc3c2)on1)N1CCCCCC1`?
ERK EGF inh: -2.0%

Results for COc1ccc(CCNC(=O)CCN2C(=O)c3cccc4cccc(c34)C2=O)cc1OC ?
ERK EGF inh: 4.9%
